Hit rate of the full screen: of about 4,500 compounds, about 200 (4.4%) were called active.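 The calls were made as follows: active = cell survival measured by absorbance rises more than 2.5-fold over infected cells without compound; inactive = the rest.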 Many of the other results were omitted from the sample, so actives are more common in it than they were.

This assay is described as follows: survival after telomere uncapping, modulators, primary screen, cell-based (AID 1259312).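 Also: virus expresses mutant telomerase RNA that uncaps telomeres and kills cells; compound added 2 days after infection so exposure lasts 3 days.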 Particulars: HCT116 + Ad-hTR-mut, MTT, 5 d; at 10 µM, hits give high values.
`CCc1cc(CC)c(C=C(C#N)C#N)c(CC)c1`: the fold change was 1.07 (inactive).
As for `O=[N+]([O-])c1ccc(Cl)c2nonc12`, the figure is -8.7 (inactive); as for `N/N=C(\N)c1nonc1N`, 3.99 (active).
The result for `O=C(CCl)NCc1ccco1` reads 1.2 (inactive); that for `COC(=O)C(N)CCCN=C(N)N[N+](=O)[O-]` (stereo not given), -1.4 (inactive); that for `O=[N+]([O-])c1ccc(N2CCNCC2)c2cccnc12`, -1.29 (inactive).
As for `COc1cc2c(cc1OC)C13CCN4CC5=CCOC6CC(=O)N2C1C6C5CC43` (stereo not given), the figure is 3.18 (active); as for `NC1(Cc2ccc(Cl)cc2)CC1`, -2.29 (inactive); as for `CCC1CN2CCC1CC2C(O)c1ccnc2ccc(OC)cc12` (stereo not given), 1.15 (inactive).
Regarding `O=C1C[C@@H]2OCC=C3CN4CC[C@]56c7ccccc7N1[C@H]5[C@H]2[C@H]3C[C@H]46`, the fold change is -1.27 (inactive).
In the case of `C[C@]12CC[C@H](O)C[C@@H]1CC[C@@H]1[C@@H]2CC[C@]2(C)C(=O)CC[C@@H]12`, the fold change was 1.18 (inactive).
In the case of `COC(=O)Nc1nc2ccccc2[nH]1`, the fold change was -8.68 (inactive).
The result for `CCc1nnc(NC(=O)CCl)s1` reads 1.66 (inactive); that for `CC1CN(c2ccc([N+](=O)[O-])c(N3CCOCC3)c2)CCN1` (stereo not given), -1.03 (inactive).
As for `COc1cc2c(cc1OC)C(C)NCC2` (stereo not given), the figure is 1.05 (inactive); as for `O=C(CCl)Nc1ccccn1`, -1.43 (inactive).
With `O=c1[nH]c(=O)n(Cc2ccco2)c(O)c1C=NCc1cccs1`, the fold change entry is “inactive”.
The result for `Nc1nonc1-c1nn[nH]n1` reads -1.38 (inactive); that for `CN1CCN(c2ccc([N+](=O)[O-])c3cccnc23)CC1`, -1.27 (inactive).
The result for `Clc1ccc2c(N3CCNCC3)ccnc2c1` reads -2.13 (inactive); that for `Cc1cc(C)[n+]2cc(Br)ccc2n1`, 1.21 (inactive).
The result for `COc1cc2c(cc1O)CCNC2C` (stereo not given) reads 4.6 (active).
On to `CC1CN(c2ccc([N+](=O)[O-])c3cccnc23)CC(C)N1` (stereo not given), for which the fold change was 3.89 (active).
The result for `O=[N+]([O-])c1ccc(NCCO)c2cccnc12` reads -1.59 (inactive).
The result for `CCNCCNc1ccc([N+](=O)[O-])c2cccnc12` reads -2.62 (inactive); that for `C#CCSc1nc2ccccc2c(=O)n1-c1ccccc1`, -2.72 (inactive).
The result for `N#CC(C#N)=Cc1c2ccccc2cc2ccccc12` reads 3.81 (active).
Regarding `CCNc1nc(Cl)nc(NCC)n1`, the fold change is 2.5 (active).
Regarding `COCc1c(C)cc(C)c(C=C(C#N)C#N)c1C`, the fold change was -1.04 (inactive).
`CN1CCN(c2ccc([N+](=O)[O-])c(N3CCN(C)CC3)c2)CC1`: the fold change was -1.49 (inactive).
The result for `CC1CN(c2ccccc2[N+](=O)[O-])CCN1` (stereo not given) reads 1.8 (inactive).
As for `CC1(C)C(C(=O)Nc2cc(Br)c(Br)c(Br)c2)C1(C)C`, the figure is -1.03 (inactive).
The result for `CN1CCN(c2ccc([N+](=O)[O-])cc2Cl)CC1` reads -1.02 (inactive).
Regarding `CC(=O)OC1CCC2(C)C3CCC4(C)C(CC[C@]4(OC(C)=O)C(C)OC(C)=O)C3CC[C@H]2C1` (stereo not given in full), the fold change is 3.25 (active).
As for `C[C@]12CC[C@H]3[C@@H](CC[C@]4(O)C[C@@H](O)CC[C@]34C=O)[C@@]1(O)CC[C@@H]2C1=CC(=O)OC1`, the figure is -23.3 (inactive); as for `CC1CN(c2ccc([N+](=O)[O-])cc2[N+](=O)[O-])CCN1` (stereo not given), 2.15 (inactive).
As for `O=[N+]([O-])c1ccc(N2CCOCC2)cc1Cl`, the figure is 4.62 (active).
As for `N#Cc1c(/N=C/c2c(O)n(Cc3ccco3)c(=O)[nH]c2=O)sc2c1CCCC2`, the entry is “inactive”; as for `CCOC(=O)c1c(NC(=O)C2C(C)(C)C2(C)C)sc2c1CCC2`, -1.33 (inactive); as for `CCCCc1ccc(C=C(C#N)C#N)s1`, -1.17 (inactive).
For `Nc1nonc1[N+](=O)[O-]`, the fold change was 1.03 (inactive).
For the molecule `O=[N+]([O-])c1ccc(NCCO)c2ncccc12`, the fold change was 2.89 (active).
Consider `COc1ccc(CC2NCCc3cc(OC)c(OC)cc32)cc1OC` (stereo not given), for which the fold change is -2.4 (inactive).
Turning to `N#CC1=C(N)Oc2c(c(=O)oc3ccccc23)C1c1cccc2ccccc12` (stereo not given), the fold change was -1.29 (inactive).
As for `Cc1cc(C)c(C)c(C=C(C#N)C#N)c1C`, the figure is 1.51 (inactive).

Source of the values: PubChem BioAssay AID1259312 (Keith Lab, Institute of Cancer Science, University of …, 2017).
